Assay results: PubChem BioAssay
“And” between values parts separate entries of the source, which are not always exact repeats. Equal values may be shown once. Inconclusive results are not listed. The source made the active and inactive calls.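 The calls were made as follows, unless noted: active = binding below the plate cutoff, the plate median minus 3 SD, with a reading above zero; inconclusive = below the plate cutoff but reading exactly zero; inactive = the rest.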

How the values were obtained:
[1] = rapamycin-like changes in RPL19A-GFP expression – cell-based, S. cerevisiae, multiplex flow cytometry, primary screen (AID 1862; in the data active = percent of DMSO control GFP below about 86%;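 also: lower values mimic rapamycin by blocking the RPL19A rise seen in DMSO cells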); conditions: S. cerevisiae RPL19A-GFP strain, flow cytometry fluorescence, 3 h; at 10 µM; stronger effect = lower value
[2] = TOR pathway GLN3 branch reporter MEP2-GFP changes – S. cerevisiae, multiplex flow cytometry, primary screen (AID 1867;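 active = GFP response, as percent of the DMSO control, above the screen-wide mean plus 3 SD, about 139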;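 also: median GFP channel fluorescence of barcode-gated MEP2-GFP cells measured by flow cytometry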); conditions: S. cerevisiae MEP2-GFP strain, 3 h, at 10 µM, stronger effect = higher value, 100% means same as DMSO wells
[3] = TOR pathway RTG branch CIT2 reporter changes – S. cerevisiae, GFP fusion, multiplex flow cytometry, primary screen (AID 1870;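 active = percent response above a set limit, the screen-wide mean plus 3 SD, cut at about 130% in these data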;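 also: barcoded CIT2-GFP strain pooled with four other GFP strains with rapamycin as positive control; median GFP fluorescence per well over plate mean of DMSO wells so 100% = DMSO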); conditions: S. cerevisiae CIT2-GFP expression, 3 h, at 10 µM, stronger effect = higher value
[4] = TOR pathway LAP4-GFP level changes – S. cerevisiae, multiplex flow cytometry, primary screen (AID 1873;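 active = GFP signal, as percent of the solvent control, above the screen mean plus 3 SD, about 149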); conditions: S. cerevisiae LAP4-GFP expression, 3 h, at 10 µM, stronger effect = higher value
[5] = yeast AGP1-GFP level changes, GLN3 branch – cell-based, multiplex flow cytometry, S. cerevisiae, primary screen (AID 1887;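 active = GFP signal above the screen-wide mean plus 3 SD, that is over about 124.5% of the solvent control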;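 also: AGP1-GFP fusion strain of S. cerevisiae within a five-strain barcoded multiplex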); conditions: 3 h, at 10 µM, stronger effect = higher value
[6] = reduced mouse 2C T cell binding to pMHC/ICAM-1 vesicles – MLPCN validation set, flow cytometry, LFA-1/ICAM-1 modulator project, pilot screen (AID 2523;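 active = response below a set limit, under 55% cells CD8-positive and vesicle-bound, and CD8 cells' 90th-percentile brightness under 279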;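 as to vesicle binding response: mean PE anti-B7-1 fluorescence of CD8+ cells relative to row control; 100% = QL9-loaded vesicles with DMSO vehicle in the same plate row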); conditions: 2C mouse CD8+ T cells, at 7 µM, stronger effect = lower value; double positive events: measured here: CD8+/vesicle+ event percentage
[7] = molecular target: Integrin beta-1 (Homo sapiens) + Integrin alpha-4 (Homo sapiens) (UniProt P13612+P05556); experiment: alpha4beta1 integrin LIBS antibody binding reduction – U937 cells, HUTS-21 mAb, flow cytometry, validation set, VLA-4 allosteric modulator project, pilot screen (AID 2674;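 active = inhibition above 50%, about 3 SD of the validation set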;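 also: antibody binding induced by the VLA-4 ligand LDV present at three times its Kd; 0% = LDV ligand with antibody and no compound and 100% = antibody without LDV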); conditions: HUTS-21 LIBS mAb binding, at 6.7 µM, stronger effect = higher value, binding induced by LDV ligand
Integrin beta-1 (Homo sapiens) + Integrin alpha-4 (Homo sapiens), sequence (P05556 whole entry, looked up): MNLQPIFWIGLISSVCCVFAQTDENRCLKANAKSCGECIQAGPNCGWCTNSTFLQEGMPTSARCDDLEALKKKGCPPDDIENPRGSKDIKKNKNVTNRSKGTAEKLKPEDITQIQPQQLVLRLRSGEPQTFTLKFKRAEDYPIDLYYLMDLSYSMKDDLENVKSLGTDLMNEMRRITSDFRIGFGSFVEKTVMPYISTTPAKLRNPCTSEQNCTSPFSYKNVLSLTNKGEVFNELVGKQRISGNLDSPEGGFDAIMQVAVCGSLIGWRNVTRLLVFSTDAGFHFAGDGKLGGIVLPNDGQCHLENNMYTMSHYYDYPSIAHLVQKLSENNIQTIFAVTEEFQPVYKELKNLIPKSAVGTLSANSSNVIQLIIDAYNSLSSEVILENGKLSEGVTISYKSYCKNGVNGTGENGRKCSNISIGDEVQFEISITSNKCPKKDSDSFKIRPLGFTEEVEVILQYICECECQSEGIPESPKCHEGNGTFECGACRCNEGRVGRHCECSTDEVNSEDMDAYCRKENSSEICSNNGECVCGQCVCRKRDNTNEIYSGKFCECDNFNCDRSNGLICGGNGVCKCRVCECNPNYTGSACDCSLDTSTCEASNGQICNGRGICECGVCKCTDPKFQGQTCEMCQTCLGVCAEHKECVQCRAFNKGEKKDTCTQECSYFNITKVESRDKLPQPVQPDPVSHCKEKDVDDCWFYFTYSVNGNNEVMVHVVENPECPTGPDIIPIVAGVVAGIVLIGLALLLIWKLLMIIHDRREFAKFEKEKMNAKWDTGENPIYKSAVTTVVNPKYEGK
Integrin beta-1 (Homo sapiens) + Integrin alpha-4 (Homo sapiens), sequence (P13612 whole entry, looked up): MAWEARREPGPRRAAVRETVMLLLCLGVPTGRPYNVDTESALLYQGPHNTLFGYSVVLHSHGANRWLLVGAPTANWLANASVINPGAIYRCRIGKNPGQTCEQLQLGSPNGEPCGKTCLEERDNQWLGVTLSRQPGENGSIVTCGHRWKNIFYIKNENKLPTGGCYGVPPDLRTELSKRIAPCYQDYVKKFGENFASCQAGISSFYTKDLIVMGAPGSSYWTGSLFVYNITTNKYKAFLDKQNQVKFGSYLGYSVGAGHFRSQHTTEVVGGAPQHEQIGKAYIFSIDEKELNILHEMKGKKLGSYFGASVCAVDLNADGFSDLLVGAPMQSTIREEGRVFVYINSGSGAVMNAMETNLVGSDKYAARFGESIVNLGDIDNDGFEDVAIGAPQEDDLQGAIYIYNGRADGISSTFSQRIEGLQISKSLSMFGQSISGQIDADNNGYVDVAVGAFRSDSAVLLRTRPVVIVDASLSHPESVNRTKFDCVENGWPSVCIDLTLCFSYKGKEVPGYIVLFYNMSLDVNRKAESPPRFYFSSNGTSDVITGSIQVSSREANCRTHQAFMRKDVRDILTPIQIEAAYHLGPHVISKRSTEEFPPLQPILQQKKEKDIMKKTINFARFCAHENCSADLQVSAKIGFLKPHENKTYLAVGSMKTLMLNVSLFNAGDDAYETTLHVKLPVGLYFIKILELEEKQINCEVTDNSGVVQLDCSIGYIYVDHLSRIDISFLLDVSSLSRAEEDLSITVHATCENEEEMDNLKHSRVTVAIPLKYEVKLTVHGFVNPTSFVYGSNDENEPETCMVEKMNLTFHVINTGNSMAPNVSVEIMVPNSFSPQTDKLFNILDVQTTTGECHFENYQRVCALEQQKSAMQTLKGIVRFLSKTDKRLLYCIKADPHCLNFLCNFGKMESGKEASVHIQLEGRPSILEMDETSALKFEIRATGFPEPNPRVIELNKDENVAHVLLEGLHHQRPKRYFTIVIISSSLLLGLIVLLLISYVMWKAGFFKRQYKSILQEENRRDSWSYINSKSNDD

[8] = calorie-restriction mimetic ROS inhibitors, yeast – validation compound set, pilot screen (AID 2706;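 active = superoxide response below 65% of plate, a cut near 3 SD across the whole screen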;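 also: yeast exposed to compound for one week at 30 degrees C before staining; 100% = mean of all compound wells on the same plate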); conditions: S. cerevisiae aging, superoxide DHE fluorescence; at 10 µM; stronger effect = lower value
[9] = molecular target: Beta-adrenergic receptor kinase 1 (Homo sapiens) (UniProt P25098); experiment: GRK2 binders displacing RNA aptamer, biochemical, validation, human GRK2, bead flow cytometry (AID 488806;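 active = aptamer binding inhibition above 30%, about 3 SD of noise from non-fluorescent compounds; inactive = inhibition at or below 30%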); conditions: bead-bound GRK2, FAM-aptamer displacement, at 10 µM, stronger effect = higher value
Beta-adrenergic receptor kinase 1 (Homo sapiens), sequence (P25098 whole entry, looked up): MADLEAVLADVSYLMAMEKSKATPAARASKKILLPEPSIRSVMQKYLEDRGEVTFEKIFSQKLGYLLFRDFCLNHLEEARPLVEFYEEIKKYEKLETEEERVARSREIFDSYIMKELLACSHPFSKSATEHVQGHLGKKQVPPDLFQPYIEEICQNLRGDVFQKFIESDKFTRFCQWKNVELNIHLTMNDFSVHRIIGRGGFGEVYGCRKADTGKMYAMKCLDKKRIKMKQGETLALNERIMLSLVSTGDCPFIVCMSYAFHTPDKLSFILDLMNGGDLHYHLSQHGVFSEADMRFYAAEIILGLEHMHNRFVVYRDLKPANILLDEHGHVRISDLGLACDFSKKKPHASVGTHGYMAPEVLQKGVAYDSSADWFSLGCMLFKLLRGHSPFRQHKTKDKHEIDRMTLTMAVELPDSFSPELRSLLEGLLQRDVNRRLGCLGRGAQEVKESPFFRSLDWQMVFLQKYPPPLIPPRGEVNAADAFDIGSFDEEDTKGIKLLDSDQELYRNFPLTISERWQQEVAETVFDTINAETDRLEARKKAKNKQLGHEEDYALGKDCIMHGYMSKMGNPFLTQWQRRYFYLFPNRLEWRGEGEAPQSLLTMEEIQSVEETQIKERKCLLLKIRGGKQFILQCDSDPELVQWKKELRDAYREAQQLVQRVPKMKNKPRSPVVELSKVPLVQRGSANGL

[10] = molecular target: Beta-2 adrenergic receptor (Homo sapiens) (UniProt P07550); experiment: agonist-induced loss of surface beta2AR – cell-based, FAP fluorogen, flow cytometry, validation set, pilot screen (AID 504459;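 active = percent response above 42, roughly 3 SD of non-fluorescent test compounds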;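 also: agonist-driven loss of surface beta2AR via internalization measured by FAP dye flow cytometry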); conditions: Am2.2-beta2AR cells, at 10 µM, stronger effect = higher value
Beta-2 adrenergic receptor (Homo sapiens), sequence (P07550 whole entry, looked up): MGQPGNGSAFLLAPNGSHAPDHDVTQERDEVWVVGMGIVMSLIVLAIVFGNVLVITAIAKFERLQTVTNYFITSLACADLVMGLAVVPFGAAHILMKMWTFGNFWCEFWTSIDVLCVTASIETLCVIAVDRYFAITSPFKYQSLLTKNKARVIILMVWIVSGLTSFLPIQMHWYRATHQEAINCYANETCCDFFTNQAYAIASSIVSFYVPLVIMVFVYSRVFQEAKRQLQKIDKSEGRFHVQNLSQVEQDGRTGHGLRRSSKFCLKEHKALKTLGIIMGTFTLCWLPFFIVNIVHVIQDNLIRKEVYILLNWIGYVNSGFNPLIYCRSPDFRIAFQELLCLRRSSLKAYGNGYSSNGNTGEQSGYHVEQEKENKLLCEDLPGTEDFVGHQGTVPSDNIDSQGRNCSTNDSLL

[11] = molecular target: AP-2 complex subunit beta (Homo sapiens) (UniProt P63010); experiment: beta-arrestin/AP2 interaction blockers – biochemical, validation set, GST-AP2 beads, flow cytometry, pilot screen (AID 504541;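 active = inhibition above 54%, about 3 SD of non-fluorescent compounds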;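 also: AP2 carries R879A mutation and is captured from E. coli lysate; bead-bound FITC arrestin peptide fluorescence measuring arrestin peptide binding to AP2; 0% = DMSO wells and 100% = excess unlabeled arrestin peptide control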); conditions: FITC arrestin peptide, at 10 µM, stronger effect = higher value, AP2 beta2 appendage fragment, R879A mutant
AP-2 complex subunit beta (Homo sapiens), sequence (P63010 whole entry, looked up, the tested form may be a part, one chain of several): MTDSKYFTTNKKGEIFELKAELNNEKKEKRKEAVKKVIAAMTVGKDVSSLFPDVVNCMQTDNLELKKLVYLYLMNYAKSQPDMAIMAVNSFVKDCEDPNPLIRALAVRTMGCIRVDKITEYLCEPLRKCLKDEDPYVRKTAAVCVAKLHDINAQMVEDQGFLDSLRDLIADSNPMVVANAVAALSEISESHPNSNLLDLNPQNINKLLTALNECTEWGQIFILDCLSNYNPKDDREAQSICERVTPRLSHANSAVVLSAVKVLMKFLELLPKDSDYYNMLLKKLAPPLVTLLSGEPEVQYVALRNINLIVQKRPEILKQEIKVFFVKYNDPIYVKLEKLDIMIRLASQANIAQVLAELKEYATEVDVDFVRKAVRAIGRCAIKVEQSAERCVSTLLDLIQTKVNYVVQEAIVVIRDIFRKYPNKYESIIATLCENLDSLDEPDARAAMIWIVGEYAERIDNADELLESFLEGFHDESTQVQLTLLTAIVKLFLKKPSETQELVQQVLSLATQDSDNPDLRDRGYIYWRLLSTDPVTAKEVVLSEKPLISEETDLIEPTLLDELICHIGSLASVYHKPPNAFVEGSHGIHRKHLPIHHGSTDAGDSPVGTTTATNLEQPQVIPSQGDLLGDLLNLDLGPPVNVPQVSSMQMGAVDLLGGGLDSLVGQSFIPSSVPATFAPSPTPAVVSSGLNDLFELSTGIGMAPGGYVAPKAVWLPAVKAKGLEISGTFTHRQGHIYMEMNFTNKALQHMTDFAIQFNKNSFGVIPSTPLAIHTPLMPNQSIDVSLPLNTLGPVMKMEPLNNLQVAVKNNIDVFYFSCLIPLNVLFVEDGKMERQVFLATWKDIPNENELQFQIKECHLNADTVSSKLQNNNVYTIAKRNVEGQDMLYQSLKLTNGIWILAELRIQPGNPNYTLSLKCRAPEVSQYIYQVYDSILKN

[12] = cytosolic pH regulators acting via V-ATPase – S. cerevisiae, pHLuorin, HTS validation (AID 504600; in the data active = response above about 15%;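 also: plate controls were DMSO for no effect and reference compound for full effect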); conditions: V-ATPase proton transport, at 10 µM, stronger effect = higher value
[13] = test system: anti-desmoglein-3 scFv antibody binding to human DSG3; experiment: blockers of pathogenic pemphigus antibody–desmoglein-3 binding – biochemical, validation compound set, bead-based, flow cytometry, pilot screen (AID 588368); conditions: Protein G beads, DSG3-Fc, scFv-GFP binding, at 10 µM, stronger effect = lower value;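 also: signal is the median channel fluorescence of bead-bound GFP antibody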
[14] = Nile Red efflux blockade in pump-expressing yeast – validation compound set, multiplex, phenotypic, pilot screen (AID 588506;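 active = efflux inhibition above 0.42, the validation set average plus 4 SD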;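 also: Nile Red retained in cells so higher fluorescence means more efflux inhibition; 0 = negative control wells and 1 = enniatin B 25 µM full block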); conditions: S. cerevisiae pump-expressing triplex, Nile Red efflux flow cytometry; at 10 µM; stronger effect = higher value; the pumps come from Candida albicans
[15] = molecular target: ATP-binding cassette sub-family B member 6 (Homo sapiens) (UniProt Q9NP58); experiment: blockers of ABCB6-driven porphyrin uptake – K562-ABCB6 cells, flow cytometry, validation set, pilot screen (AID 588550;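 active = inhibition above the screen-wide mean plus 3 SD, about 51%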;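 also: 0% = DMSO wells and 100% = benzethonium chloride 70 µM positive control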); conditions: K562-ABCB6 porphyrin accumulation, 1 h, at 10 µM, stronger effect = higher value
ATP-binding cassette sub-family B member 6 (Homo sapiens), sequence (Q9NP58 whole entry, looked up): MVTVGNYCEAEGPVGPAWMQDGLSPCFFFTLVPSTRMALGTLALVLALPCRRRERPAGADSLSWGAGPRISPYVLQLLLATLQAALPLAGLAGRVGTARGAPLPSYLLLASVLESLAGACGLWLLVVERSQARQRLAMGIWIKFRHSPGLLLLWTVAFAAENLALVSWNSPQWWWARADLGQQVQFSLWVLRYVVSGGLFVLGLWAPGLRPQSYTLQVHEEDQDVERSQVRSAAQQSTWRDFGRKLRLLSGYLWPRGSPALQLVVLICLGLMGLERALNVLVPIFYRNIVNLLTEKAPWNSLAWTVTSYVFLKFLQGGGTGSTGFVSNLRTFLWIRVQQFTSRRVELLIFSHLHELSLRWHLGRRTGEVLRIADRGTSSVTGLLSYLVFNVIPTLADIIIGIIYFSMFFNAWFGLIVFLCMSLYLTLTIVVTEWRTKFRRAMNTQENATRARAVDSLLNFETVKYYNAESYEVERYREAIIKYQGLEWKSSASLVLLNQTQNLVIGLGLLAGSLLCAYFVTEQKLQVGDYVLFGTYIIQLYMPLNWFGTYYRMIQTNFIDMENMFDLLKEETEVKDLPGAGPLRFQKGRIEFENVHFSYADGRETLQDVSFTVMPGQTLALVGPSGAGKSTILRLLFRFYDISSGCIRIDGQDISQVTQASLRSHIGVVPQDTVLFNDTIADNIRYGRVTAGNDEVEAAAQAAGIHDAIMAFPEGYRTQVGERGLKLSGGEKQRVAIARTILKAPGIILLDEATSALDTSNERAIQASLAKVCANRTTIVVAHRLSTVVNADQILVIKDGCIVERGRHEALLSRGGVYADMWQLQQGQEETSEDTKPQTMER

[16] = AML differentiation inducers, ER-HoxA9 marrow cells – cell-based, GFP/MAC1 double positive, flow cytometry, validation set, primary screen (AID 588685;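 active = differentiation response of at least 50%, scaled between solvent and reference control, from cells with both markers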;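 also: compound exposure lasts four days before antibody staining and flow analysis; 0% = DMSO wells and 100% = 5 µM fulvestrant positive control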); conditions: stronger effect = higher value, normalized: vehicle 0, fulvestrant 100

C=CCn1c(N2CCCCCC2)nc2c1c(=O)n(C)c(=O)n2C
inactive: percent of DMSO control GFP [1] 97.6% | GFP response vs DMSO [2] 97.6% | percent response of DMSO control [3] 95.7% | GFP response vs DMSO [4] 104% | GFP response, % of DMSO [5] 114% | vesicle binding response [6] 220% | inhibition [7] 7.4% | superoxide response (% of plate) [8] 112% | aptamer binding inhibition [9] 3% | response [10] -47.3% | inhibition [11] -11.7% | response [12] 0.52% | binding (% of control) [13] 95.9% | efflux inhibition (fraction of control) [14] 0.17 | inhibition [15] 7% | differentiation response [16] -11.9%
63.5%: double positive events [6]

O=C(COc1cc(O)c2c(=O)c3ccccc3oc2c1)OCc1ccccc1
61%: double positive events [6]
inactive: percent of DMSO control GFP [1] 101% | GFP response vs DMSO [2] 104% | percent response of DMSO control [3] 109% | GFP response vs DMSO [4] 85.5% | GFP response, % of DMSO [5] 97.6% | vesicle binding response [6] 152% | inhibition [7] -3.57% | superoxide response (% of plate) [8] 101% | aptamer binding inhibition [9] -2% | response [10] -4.65% | inhibition [11] -5.28% | response [12] 4.03% | binding (% of control) [13] 93.3% | efflux inhibition (fraction of control) [14] -0.01 | inhibition [15] 0% | differentiation response [16] 12.9%

COCCCN1C(=O)C(=O)/C(=C(/O)c2ccc3c(c2)CC(C)O3)C1c1cccnc1 (stereo not drawn)
inactive: percent of DMSO control GFP [1] 101% | GFP response vs DMSO [2] 102% | percent response of DMSO control [3] 101% | GFP response vs DMSO [4] 114% | GFP response, % of DMSO [5] 111% | vesicle binding response [6] 137% | inhibition [7] 3.14% | superoxide response (% of plate) [8] 97.1% | aptamer binding inhibition [9] -1% | response [10] -22.5% | inhibition [11] 1.96% | response [12] -1.78% | binding (% of control) [13] 108% | efflux inhibition (fraction of control) [14] 0 | inhibition [15] 4% | differentiation response [16] -9.91%
59%: double positive events [6]

CCN(CCCc1ccccc1)CCCc1ccccc1
63.1%: double positive events [6]
inactive: percent of DMSO control GFP [1] 100% | GFP response vs DMSO [2] 103% | percent response of DMSO control [3] 102% | GFP response vs DMSO [4] 106% | GFP response, % of DMSO [5] 118% | vesicle binding response [6] 202% | inhibition [7] 27.8% | superoxide response (% of plate) [8] 118% | aptamer binding inhibition [9] 0% | response [10] -9.83% | inhibition [11] 34.3% | response [12] -9.09% | binding (% of control) [13] 103% | efflux inhibition (fraction of control) [14] 0.04 | inhibition [15] 3% | differentiation response [16] -9.91%

CCN1C(=O)C(CC(=O)Nc2ccc(OC)cc2)N(CCc2ccc(F)cc2)C1=S (stereo not drawn)
60.7%: double positive events [6]
inactive: percent of DMSO control GFP [1] 96.9% | GFP response vs DMSO [2] 98.5% | percent response of DMSO control [3] 93.9% | GFP response vs DMSO [4] 124% | GFP response, % of DMSO [5] 96.2% | vesicle binding response [6] 292% | inhibition [7] -3.16% | superoxide response (% of plate) [8] 102% | aptamer binding inhibition [9] 2% | response [10] 5.66% | inhibition [11] 50.8% | response [12] -3.51% | binding (% of control) [13] 102% | efflux inhibition (fraction of control) [14] 0.19 | inhibition [15] 3% | differentiation response [16] 8.8%

OC(CCCN1CCC(O)(c2ccc(Cl)cc2)CC1)c1ccc(F)cc1 (stereo not drawn)
49.2%: double positive events [6]
inactive: percent of DMSO control GFP [1] 99.6% | GFP response vs DMSO [2] 103% | percent response of DMSO control [3] 108% | GFP response vs DMSO [4] 101% | GFP response, % of DMSO [5] 106% | vesicle binding response [6] 168% | inhibition [7] -14.5% | superoxide response (% of plate) [8] 96% | aptamer binding inhibition [9] -3% | response [10] 5.29% | inhibition [11] -4.86% | response [12] -0.08% | binding (% of control) [13] 104% | efflux inhibition (fraction of control) [14] -0.005 | inhibition [15] -1% | differentiation response [16] 10.1%

COc1ccc(-c2[nH]ncc2CN(C)C(C)c2ccon2)c(OC)c1 (stereo not drawn)
inactive: percent of DMSO control GFP [1] 92.4% | GFP response vs DMSO [2] 137% | percent response of DMSO control [3] 106% | GFP response vs DMSO [4] 78.7% | GFP response, % of DMSO [5] 91% | vesicle binding response [6] 143% | inhibition [7] 10.3% | superoxide response (% of plate) [8] 99.7% | aptamer binding inhibition [9] 2% | response [10] -3.13% | inhibition [11] 8% | response [12] -3.5% | binding (% of control) [13] 105% | efflux inhibition (fraction of control) [14] 0.01 | inhibition [15] 11% | differentiation response [16] -4.91%
61.9%: double positive events [6]

COc1cc2nc(N3CCN(C(=O)C4CCCO4)CC3)nc(N)c2cc1OC (stereo not drawn)
55.7% and 64.6%: double positive events [6]
inactive: percent of DMSO control GFP [1] 102% | GFP response vs DMSO [2] 106% | percent response of DMSO control [3] 95.5% | GFP response vs DMSO [4] 92.6% | GFP response, % of DMSO [5] 94% | vesicle binding response [6] 197% and 148% | inhibition [7] 1.62% and 5.61% | superoxide response (% of plate) [8] 98% and 91.7% | aptamer binding inhibition [9] -3% and 5% | response [10] 20.9% | inhibition [11] 8.12% and -5.62% | response [12] -29.6% and 2.76% | binding (% of control) [13] 109% and 107% | efflux inhibition (fraction of control) [14] -0.39 and -0.33 | inhibition [15] 7% and -13% | differentiation response [16] 22.4% and 10.1%

COc1cc2cc(C(=O)O)[nH]c2c(OC)c1OC
inactive: percent of DMSO control GFP [1] 102% | GFP response vs DMSO [2] 106% | percent response of DMSO control [3] 96.6% | GFP response vs DMSO [4] 106% | GFP response, % of DMSO [5] 99.5% | vesicle binding response [6] 187% | inhibition [7] -1.49% | superoxide response (% of plate) [8] 112% | aptamer binding inhibition [9] 0% | response [10] -2.07% | inhibition [11] -16.9% | response [12] -0.34% | binding (% of control) [13] 98.7% | efflux inhibition (fraction of control) [14] -0.32 | inhibition [15] -4% | differentiation response [16] 8.06%
61%: double positive events [6]
